From PubChem BioAssay (EPA / NIEHS) come the findings set out here.

SMILES strings stand for the structures. A structure can be active in one record and inactive in another. Active and inactive are the calls of the source. How the source made its calls: active means hit-call score of the fitted dose curve at least 0.9, where 1 is the maximum; inactive means score below 0.9.

The experiment in a line: ATG_AP_1_CIS: Attagene CIS-FACTORIAL HepG2 Assay for human Activator Protein 1 (AP-1) (AID 2282931). The note with it: HepG2 Attagene cis-factorial AP-1 reporter mRNA; actives raise or lower the signal. Here is the method: ATG_CIS is a cell-based, multiplexed-readout assay that uses HepG2, a human liver cell line, with measurements taken at 24 hours after chemical dosing in a 24-well plate.ATG_AP_1_CIS is one of 52 assay component(s) measured or calculated from the ATG_CIS assay. It is designed to make measurements of mRNA induction, a form of inducible reporter, as detected with fluorescence intensity signals by Reverse transcription polymerase chain reaction (RT-PCR) and Capillary electrophoresis technology.Data from the assay component ATG_AP_1_CIS was analyzed into 1 assay endpoint. This assay endpoint, ATG_AP_1_CIS, was analyzed with bidirectional fitting relative to DMSO as the negative control and baseline of activity. Using a type of inducible reporter, measures of mRNA for gain or loss-of-signal activity can be used to understand the reporter gene at the transcription factor-level as they relate to the gene FOS and JUN. Furthermore, this assay endpoint can be referred to as a primary readout, because this assay has produced multiple assay endpoints where this one serves a reporter gene function. To generalize the intended target to other relatable targets, this assay endpoint is annotated to the dna binding intended target family, where the subfamily is basic leucine zipper.
Human liver HepG2 cells are transiently transfected with multiple reporter transcription units (MRTUs) in 6-well plates using FuGene 6 reagent (Roche; 3 ml FuGene/1 mg DNA). The MRTU constructs are regulated by a cis-regulating element (promoter). […] A major difference between the CIS and TRANS system is that in CIS activities of endogenous TFs are measured, whereas the TRANS assay evaluates changes in activities of exogenous, chimeric NR-Gal4 proteins. […] At the end of 24 hour incubation, total RNA was isolated using TriZol reagent (Invitrogen). The isolated RNA is then reverse-transcribed using oligo(dT) primer and Mo-MLV reverse transcriptase (Invitrogen) with DNAse I (Ambion) treatment for 30 min. The one-tenth of the produced cDNA was amplified by PCR using Taq DNA polymerase (Invitrogen) and two reporter sequence-specific primers. The PCR products were fluorescently labeled by primer extension with 6-arboxyfluorescein (6-FAM) 5'-labeled reporter sequence-specific primer (2 min at 95 C, 20 s at 68 C and 10 min at 72 C) and these products were digested with 5U of HpaI (New England Biolabs) for 2h at 37 C. The fragments were purified using Qiaquick PCR columns (Qiagen), analyzed on an ABI 3130xL genetic analyzer (Applied Biosystems) with peak positions identified by using a set of X-rhodamine (ROX)-labeled MapMarker1000 molecular weight standards (BioVentures). The raw capillary electrophoresis data was processed using Attagraph software (Attagene).
As a reminder, the AC50 is the concentration at which the activity in the assay is half-maximal. For `O=C(CC(=O)C(F)(F)C(F)(F)F)C(F)(F)F`, the AC50 is 150 µM (active) and the call was inactive.

As to `CCCCOCCOCCOC(=O)CCCCC(=O)OCCOCCOCCCC`, the result was inactive. Regarding `FC(F)(F)C(F)(F)C(F)(F)C(F)(F)CCI`, the outcome was inactive. Same read-out and setting: as for `O=C(O)C(F)(F)C(F)(F)C(F)(F)C(F)(F)F`, the entry is “inactive”; as for `CC(C)(C)C(=O)CC(=O)C(F)(F)C(F)(F)C(F)(F)F`, “inactive”.

For the molecule `C=C(C)C(=O)OCC(F)(F)C(F)(F)C(F)(F)F`, the outcome was inactive. Turning to `C=C(C)C(=O)OCCC(F)(F)C(F)(F)C(F)(F)C(F)(F)C(F)(C(F)(F)F)C(F)(F)F`, the molecule was called inactive. Still for that read-out and setting: as for `CN(C)Cc1ccccc1O`, the entry is “inactive”; as for `O=C(O)C(F)(OC(F)(F)C(F)(OC(F)(F)C(F)(OC(F)(F)C(F)(F)C(F)(F)F)C(F)(F)F)C(F)(F)F)C(F)(F)F` (stereo not given), “inactive”.

Regarding `O=C(O)C(F)(F)C(F)(F)C(F)(F)C(F)(F)C(F)(F)C(F)(F)C(F)(F)C(F)(F)C(F)(F)C(F)F`, the AC50 was 26.6 µM (active). Consider `CCCCCCCCC(F)(F)C(F)(F)C(F)(F)C(F)(F)C(F)(F)C(F)(F)F`, for which the call was inactive. In the case of `CCN(CC)c1ccc2c(C)cc(=O)oc2c1`, the molecule was classed as inactive. Consider `OCC(F)(F)C(F)(F)C(F)(F)C(F)(F)C(F)(F)C(F)(F)F`, for which the molecule was classed as inactive.

With `FC(F)(F)C(F)(F)CNCC(F)(F)C(F)(F)F`, the call was inactive. Same read-out and setting: as for `CCCCCCS`, the entry is “inactive”; as for `C=CC(F)(F)C(F)(F)C(F)(F)C(F)(F)C(F)(F)C(F)(F)C(F)(F)C(F)(F)C=C`, “inactive”. On the same count and under the same terms, in the case of `O=S(=O)(O)c1ccc2ccccc2c1` it was “inactive”; in that of `CCCCNc1ccccc1`, “inactive”; in that of `Cc1cc(C)cc(O)c1`, “inactive”. With `CCCCOc1ccc(N)cc1`, the result was inactive.

For the molecule `O=P(O)(O)OCCC(F)(F)C(F)(F)C(F)(F)C(F)(F)C(F)(F)C(F)(F)F`, the outcome was inactive.

Take `O=C(O)C(F)(F)C(F)(F)OC(F)(F)F`: the molecule was classed as inactive. As to `FC(F)(F)C(F)(F)C(F)(F)C(F)(F)C(F)(F)CCI`, the AC50 was 59.9 µM (active). Take `C=CC(=O)OCC(F)(F)C(F)(F)C(F)(F)C(F)(F)COC(=O)C=C`: the AC50 was 50 µM (active). Regarding `COC(=O)C1CCC(C(=O)OC)CC1` (stereo not given), the outcome was inactive. Take `CCCCCCCCCCCCCCCC[N+](C)(C)Cc1ccccc1`: the molecule was classed as inactive.

For the molecule `OCC(F)(F)C(F)(F)C(F)(F)C(F)F`, the molecule was classed as inactive. With `c1ccc(-c2ccccc2-c2ccccc2)cc1`, the AC50 was 58.7 µM (active). In the case of `FC(F)(F)C(F)(F)C(F)(F)C(F)(F)C(F)(F)C(F)(F)C(F)(F)C(F)(F)CCS`, the molecule was called inactive. `Nc1cc(Cl)c(N)c(Cl)c1`: the call was inactive.

Turning to `CS(C)(=O)=O`, the call was inactive.

With `OCCCC(F)(F)C(F)(F)C(F)(F)C(F)(F)C(F)(F)C(F)(F)C(F)(F)F`, the molecule was called inactive.

Regarding `O=S(=O)(OCC(F)F)C(F)(F)F`, the molecule was called inactive. The same measure, in the same setting: in the case of `OCCCC(F)(F)C(F)(F)C(F)(F)F` it was “inactive”; in that of `NC(=O)C(F)(F)C(F)(F)C(F)(F)C(F)(F)F`, “inactive”. Still for that read-out and setting: in the case of `Nc1ccc(S(=O)(=O)Nc2nccs2)cc1` it was “inactive”; in that of `OC[C@@H](O)[C@@H](O)[C@H](O)[C@@H](O)CO`, “inactive”. Same read-out and setting: as for `O=C(O)C(F)(F)C(F)(F)C(F)(F)F`, the entry is “inactive”. Take `FC(F)(F)C(F)(F)C(F)(F)C(F)(F)C(F)(F)C(F)(F)C(F)(F)I`: the result was inactive.
